Screens as filed in PubChem BioAssay.
IL-1B inflam inh – blocks inflammasome-driven IL-1 beta release; activity change, % at 57.5 µM; actives 4.7% (n = 360,000); THP-1 LPS/ATP IL-1B secretion, AlphaLISA, 16 h; hits give low values; in the data active = activity change below about -50%; inconclusive = mostly about -30% to -49%
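THP-1 cells pretreated 1 hr with compounds (up to 57.5 uM final), then stimulated with LPS (250 ng/mL final) plus ATP (1.25 mM final); secreted IL-1B measured by AlphaLISA after 16 hr, decreased signal indicating inhibition.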
TDP1 cell noCPT – qHTS for Inhibitors of human tyrosyl-DNA phosphodiesterase 1 (TDP1): qHTS in cells in absence of CPT; actives 15% (n = 420,000); Potency, µM (top dose mostly 46.2 µM), without a hit: at the highest dose activity change, negative = growth inhibition, most hits filed as inhibitors; DT40 Tdp1-/- hTDP1 cells, no CPT, ATP luminescence, 48 h; AID 686978, 2013; also: potency is read from the fitted curve at half-maximal effect; nearly all actives have a fitted effect of over 55% in size
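Growth kinetics read by CellTiter-Glo luminescence after ≥48 hr at 37 °C. Cells: DT40 Tdp1-/- stably carrying human TDP1, 400 per well, compound exposure in the absence of CPT (DMSO vehicle).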
TDP1 cell CPT – DT40-hTDP1 cell growth loss with CPT | chicken DT40 Tdp1-/-;hTDP1 cells + 20 nM CPT, ATP luminescence, 48 h | Potency, µM (top dose mostly 46.2 µM), for the others: at the top dose activity change, negative = growth inhibition, hits mostly inhibitors | actives 12% (n = 420,000) | AID 686979; also: potency is read from the fitted curve at half-maximal effect; nearly all actives have a fitted effect of over 55% in size
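Chicken DT40 Tdp1-/- cells complemented with human TDP1, 400 cells/well, exposed to compounds plus 20 nM camptothecin for at least 48 h at 37 C; viability read as ATP content by CellTiter-Glo luminescence.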
12-LOX inh – blocks human arachidonate 12S-lipoxygenase; P18054; purified 12hLO, xylenol orange hydroperoxide absorbance; Potency, µM (doses to about 108 µM), for inactives: at the highest dose activity change, negative = inhibition, most hits filed as inhibitors; actives 1.1% (n = 580,000); AID 1671190; also: potency is read from the fitted curve at half-maximal effect
Target sequence (P18054 whole entry, looked up): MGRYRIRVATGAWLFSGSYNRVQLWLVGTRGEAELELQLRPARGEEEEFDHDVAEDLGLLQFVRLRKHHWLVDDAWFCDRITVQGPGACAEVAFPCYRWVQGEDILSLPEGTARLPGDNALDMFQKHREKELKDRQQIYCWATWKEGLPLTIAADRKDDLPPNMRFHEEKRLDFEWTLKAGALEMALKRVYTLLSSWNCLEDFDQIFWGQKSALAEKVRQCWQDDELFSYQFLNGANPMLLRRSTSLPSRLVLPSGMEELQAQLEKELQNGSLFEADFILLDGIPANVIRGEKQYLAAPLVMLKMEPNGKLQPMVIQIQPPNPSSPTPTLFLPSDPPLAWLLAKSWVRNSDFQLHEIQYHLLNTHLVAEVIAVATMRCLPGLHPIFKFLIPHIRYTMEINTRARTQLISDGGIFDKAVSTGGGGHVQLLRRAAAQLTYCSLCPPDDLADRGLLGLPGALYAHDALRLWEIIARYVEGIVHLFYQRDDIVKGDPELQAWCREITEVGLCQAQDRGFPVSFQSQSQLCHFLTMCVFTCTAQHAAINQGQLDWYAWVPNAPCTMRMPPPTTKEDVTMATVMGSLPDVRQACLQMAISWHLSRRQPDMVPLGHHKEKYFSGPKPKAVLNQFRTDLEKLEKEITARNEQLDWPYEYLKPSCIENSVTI
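Hydroperoxide product was detected by ferrous iron/xylenol orange as the 573 to 405 nm absorbance ratio. Arachidonic acid at 40 uM (final) was turned over for 30 min at room temperature by 150 nM human 12hLO, pH 7.0 Hepes buffer, after 15 min compound preincubation.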
HT1080-NT tox – kills 2HG-producing HT-1080-NT fibrosarcoma cells; Potency, µM (doses to about 46.1 µM), without a hit: at the top dose activity, negative = less viability, actives largely listed as cytotoxic; actives 1.6% (n = 360,000); AID 686970; HT-1080-NT fibrosarcoma viability, CellTiter-Glo ATP luminescence, 48 h;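 also: NT is the 2HG producing partner of a matched IDH1 knockdown line; potency is read from the fitted curve at half-maximal effect; 0% = DMSO-treated cells and -100% = media-only wells without cells; nearly all actives have a fitted effect of over 55% in size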
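A 48-hour cytotoxicity screen used HT-1080-NT cells plated 2 hours before compound delivery. ATP-based CellTiter-Glo luminescence measured viability, normalized to DMSO and no-cell controls.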
HT1080 IDH1KD tx – kills HT-1080 cells with IDH1 knockdown; HT-1080 IDH1 knockdown viability, ATP luminescence, 48 h; Potency, µM (titrated, usually from 46.1 µM), for the others: top-dose activity, negative = toxicity, hits mostly cytotoxic; actives 2% (n = 360,000); AID 686971;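 also: potency is read from the fitted curve at half-maximal effect; 0% = DMSO wells and -100% = cell-free medium wells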
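IDH1KD HT-1080 cells, 750/well, RPMI + 5% FBS; compound pinned after 2 h settling; 48 h, 37 °C; CellTiter-Glo luminescence; % activity normalised to DMSO and no-cell wells; curves fitted, classed by r2 and efficacy.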
* marks the source's active call; other numbers are inactive results; ? = inconclusive; · = no result given; [ ] = dose if it differs, or a comment. The full list was thinned out, with hits kept by preference. Unless noted, calls follow the shape of the dose curve; as a rule, active = well fitted curve in the direction sought with a large enough effect; inconclusive = small, poorly fitted or top-dose-only effect, or another doubt; inactive = no such curve, though single readings can be large; an effect the other way counts as inactive or inconclusive. Unless noted, % is scaled to controls: 0 for no effect and ±100 for the full control effect.

SMILES	IL-1B inflam inh	TDP1 cell noCPT	TDP1 cell CPT	12-LOX inh	HT1080-NT tox	HT1080 IDH1KD tx
Cc1nc(OCC(=O)c2ccc(Cl)cc2)c(C#N)c2c1COC(C)(C)C2	-17.5	?	?	0.0%	2.3%	2.6%
CCc1ccc(-c2nc(CS(=O)CC(=O)NCc3ccccc3)c(C)o2)cc1 (stereo unspecified)	14.9	-14.9%	-5.1%	-28.9%	-7.9%	-7.4%
O=C(Oc1ccc(-c2cnc3ccccc3n2)cc1)c1ccc(Cl)c([N+](=O)[O-])c1	9.4	?	-22.3%	0.1%	11.5%	8.7%
CC(C)(C)C(=O)Oc1ccc2c(c1)O/C(=C\c1cccs1)C2=O	·	·	·	-21.9%	·	·
COc1ccc(CN(C)C(=O)c2cccc(S(=O)(=O)NCc3ccccc3)c2)cc1F	9.1	7.9%	-10.6%	3.4%	3.5%	3.3%
C/C(=C/C(=O)O)C(=O)Nc1ccc(N2CCOCC2)cc1	·	·	·	-12.3%	·	·
COc1ccc(C(=O)Nc2nc3c(s2)C[C@@H]2[C@](C)(CO)[C@H](O)CC[C@@]2(C)[C@@H]3CC(=O)N2CCOCC2)cc1	·	·	·	89.1µM*	·	·
CCc1c(C)sc(NC(=O)C2CCCCC2)c1C#N	·	·	·	8.91µM*	·	·
O=C(NCCc1csc(-c2ccccn2)n1)c1ccccc1	·	·	·	50.7%	·	·
C=C(C)CN(CC)c1nc(N)c2c(N)nc3c(c2c1C#N)CC(=O)N3C12CC3CC(CC(C3)C1)C2	-60.0*	3.26µM*	3.26µM*	?	-29.5%	-18.9%
Clc1ccc(-c2nnc3sc(-c4ccc(Br)o4)nn23)c(Cl)c1	5.5	?	-23.6%	?	-5.1%	-2.9%
FC(F)(F)c1ccnc(-c2cc(NCc3ccccn3)nc3[nH]ccc23)c1	·	·	·	91.7%	·	·
COc1cccc(C2C(C(=O)Nc3ccc(Cl)cc3)=C(C)Nc3c(C(=O)Nc4ccccc4)cnn32)c1OC (stereo unspecified)	·	?	23.1µM*	-0.1%	·	·
CCCc1cc(C(=O)N2CCCC(N3CCN(c4ccccc4C)CC3)C2)n(C)n1 (stereo unspecified)	9.7	?	16.4µM*	-0.5%	-2.9%	-1.4%
CC(C)(C)Cc1c(-c2ccccc2)nc2ccc(Br)cn12	42.5	23.1µM*	?	?	-5.6%	3.0%
O=C(NNC(=S)NC(=O)c1ccc(Br)cc1)c1cccc([N+](=O)[O-])c1	33.8	16.4µM*	18.4µM*	39.8µM*	?	?
COc1cccc2sc(=NC(=O)c3ccc(S(=O)(=O)N4CCCCC4)cc3)n(C)c12	·	-8.8%	-28.0%	-15.9%	·	·
COCCNc1ncc(-c2cccc(N)c2)c2c1OCC2	·	·	·	1.3%[176 µM]	·	·
COc1ccc(C)cc1S(=O)(=O)N1CCN(C/C=C/c2ccccc2)CC1	-1.5	14.6µM*	?	101.9%	-3.6%	-4.9%
CC1=CC(=NOC(=O)/C=C/c2ccccc2)C=C(C)C1=O	-64.7*	13µM*	20.6µM*	1.8%	?	?
Clc1ccc(-c2cnc([C@@H]3COCCN3Cc3cnc4ccccc4c3)[nH]2)s1	·	·	·	7.8%[176 µM]	·	·
CCc1nc2c(OCc3ccc(Cl)cc3Cl)cccn2c1N(C=O)Cc1ccc(OC)cc1	-67.4*	23.1µM*	?	-25.2%	12.2%	24.2%
COc1cc(Nc2nc3ccccc3nc2NS(=O)(=O)c2ccc([N+](=O)[O-])cc2)cc(OC)c1OC	-12.1	?	10.3µM*	0.2%	-18.6%	-5.6%
Cc1ccccc1NC(=O)c1c(C)[nH]c(=S)c(C#N)c1-c1ccco1	7.9	1.9%	-13.7%	-23.7%	-8.7%	0.6%
O=C(CSc1ncc(CO)n1Cc1ccccc1)Nc1ccc(C(F)(F)F)cc1	·	23.1µM*	14.6µM*	?	·	·
